From the supplement of paper PMC4466140

biological target: AgAbp1; assay: SPOT peptide array binding signal intensity (averaged, normalized) (arbitrary units (background-subtracted, floor 0; scale differs between SH3 domains)); higher = stronger binding of the SH3 domain to the peptide
Method in brief: (§1)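 Spot intensities were captured after detection with anti-GST antibody, an HRP-linked anti-mouse secondary and luminol, and quantified with Genespotter. The probes were GST-fused SH3 domains from four yeast species, produced in E. coli BL21(DE3), purified on glutathione Sepharose and incubated at 10 μg/ml overnight at 4°C on cellulose-bound synthetic 15-mer peptides with cysteines replaced by serines. Binding signal is the normalized, background-subtracted spot intensity averaged over replicates, and its arbitrary units differ between domains.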

Binder | SPOT peptide array binding signal intensity
LRIKRKPVQTFFEFI | 76

biological target: AgBbc1; assay: as above
Method in brief: as §1

Binder | SPOT peptide array binding signal intensity
LRIKRKPVQTFFEFI | 24.2

biological target: AgBem1-D1; assay: as above
Method in brief: as §1

Binder | SPOT peptide array binding signal intensity
LRIKRKPVQTFFEFI | 212

biological target: AgBzz1-D1; assay: as above
Method in brief: as §1

Binder | SPOT peptide array binding signal intensity
LRIKRKPVQTFFEFI | 109

biological target: AgBzz1-D2; assay: as above
Method in brief: as §1

Binder | SPOT peptide array binding signal intensity
LRIKRKPVQTFFEFI | 42

biological target: AgCyk3; assay: as above
Method in brief: as §1

Binder | SPOT peptide array binding signal intensity
LRIKRKPVQTFFEFI | 4

biological target: AgFus1; assay: as above
Method in brief: as §1

Binder | SPOT peptide array binding signal intensity
LRIKRKPVQTFFEFI | 398

biological target: AgHof1; assay: as above
Method in brief: as §1

Binder | SPOT peptide array binding signal intensity
LRIKRKPVQTFFEFI | 19.5

biological target: AgHse1; assay: as above
Method in brief: as §1

Binder | SPOT peptide array binding signal intensity
LRIKRKPVQTFFEFI | 960

biological target: AgLsb1; assay: as above
Method in brief: as §1

Binder | SPOT peptide array binding signal intensity
LRIKRKPVQTFFEFI | 1

biological target: AgLsb4; assay: as above
Method in brief: as §1

Binder | SPOT peptide array binding signal intensity
LRIKRKPVQTFFEFI | 136

biological target: AgMyo5; assay: as above
Method in brief: as §1

Binder | SPOT peptide array binding signal intensity
LRIKRKPVQTFFEFI | 0.5

biological target: AgNbp2; assay: as above
Method in brief: as §1

Binder | SPOT peptide array binding signal intensity
LRIKRKPVQTFFEFI | 72

biological target: AgRvs167; assay: as above
Method in brief: as §1

Binder | SPOT peptide array binding signal intensity
LRIKRKPVQTFFEFI | 4.33

biological target: AgSho1; assay: as above
Method in brief: as §1

Binder | SPOT peptide array binding signal intensity
LRIKRKPVQTFFEFI | 49

biological target: AgSla1-D1-D2; assay: as above
Method in brief: as §1

Binder | SPOT peptide array binding signal intensity
LRIKRKPVQTFFEFI | 432

biological target: AgSla1-D3; assay: as above
Method in brief: as §1

Binder | SPOT peptide array binding signal intensity
LRIKRKPVQTFFEFI | 10.5

biological target: CaAbp1-D1; assay: as above
Method in brief: as §1

Binder | SPOT peptide array binding signal intensity
LRIKRKPVQTFFEFI | 816

biological target: CaAbp1-D2; assay: as above
Method in brief: as §1

Binder | SPOT peptide array binding signal intensity
LRIKRKPVQTFFEFI | 948

biological target: CaBbc1; assay: as above
Method in brief: as §1

Binder | SPOT peptide array binding signal intensity
LRIKRKPVQTFFEFI | 91.2

biological target: CaBem1-D1; assay: as above
Method in brief: as §1

Binder | SPOT peptide array binding signal intensity
LRIKRKPVQTFFEFI | 16

biological target: CaBzz1-D1; assay: as above
Method in brief: as §1

Binder | SPOT peptide array binding signal intensity
LRIKRKPVQTFFEFI | 107

biological target: CaBzz1-D2; assay: as above
Method in brief: as §1

Binder | SPOT peptide array binding signal intensity
LRIKRKPVQTFFEFI | 59.2

biological target: CaCyk3; assay: as above
Method in brief: as §1

Binder | SPOT peptide array binding signal intensity
LRIKRKPVQTFFEFI | 18

biological target: CaFus1; assay: as above
Method in brief: as §1

Binder | SPOT peptide array binding signal intensity
LRIKRKPVQTFFEFI | 1010

biological target: CaHof1; assay: as above
Method in brief: as §1

Binder | SPOT peptide array binding signal intensity
LRIKRKPVQTFFEFI | ≤ 0

biological target: CaHse1; assay: as above
Method in brief: as §1

Binder | SPOT peptide array binding signal intensity
LRIKRKPVQTFFEFI | 15

biological target: CaLsb1; assay: as above
Method in brief: as §1

Binder | SPOT peptide array binding signal intensity
LRIKRKPVQTFFEFI | 0.5

biological target: CaLsb4; assay: as above
Method in brief: as §1

Binder | SPOT peptide array binding signal intensity
LRIKRKPVQTFFEFI | 59

biological target: CaMyo5; assay: as above
Method in brief: as §1

Binder | SPOT peptide array binding signal intensity
LRIKRKPVQTFFEFI | 14

biological target: CaNbp2; assay: as above
Method in brief: as §1

Binder | SPOT peptide array binding signal intensity
LRIKRKPVQTFFEFI | 468

biological target: CaRvs167; assay: as above
Method in brief: as §1

Binder | SPOT peptide array binding signal intensity
LRIKRKPVQTFFEFI | 16.5

biological target: CaRvs167-3; assay: as above
Method in brief: as §1

Binder | SPOT peptide array binding signal intensity
LRIKRKPVQTFFEFI | 843

biological target: CaSho1; assay: as above
Method in brief: as §1

Binder | SPOT peptide array binding signal intensity
LRIKRKPVQTFFEFI | 1260

biological target: CaSla1-D1-D2; assay: as above
Method in brief: as §1

Binder | SPOT peptide array binding signal intensity
LRIKRKPVQTFFEFI | 37

biological target: CaSla1-D3; assay: as above
Method in brief: as §1

Binder | SPOT peptide array binding signal intensity
LRIKRKPVQTFFEFI | 37

biological target: ScAbp1; assay: as above
Method in brief: as §1

Binder | SPOT peptide array binding signal intensity
LRIKRKPVQTFFEFI | 355

biological target: ScBbc1; assay: as above
Method in brief: as §1

Binder | SPOT peptide array binding signal intensity
LRIKRKPVQTFFEFI | 6.75

biological target: ScBem1-D1; assay: as above
Method in brief: as §1

Binder | SPOT peptide array binding signal intensity
LRIKRKPVQTFFEFI | 57

biological target: ScBzz1-D1; assay: as above
Method in brief: as §1

Binder | SPOT peptide array binding signal intensity
LRIKRKPVQTFFEFI | 39.5

biological target: ScBzz1-D2; assay: as above
Method in brief: as §1

Binder | SPOT peptide array binding signal intensity
LRIKRKPVQTFFEFI | 49.5

biological target: ScCyk3; assay: as above
Method in brief: as §1

Binder | SPOT peptide array binding signal intensity
LRIKRKPVQTFFEFI | 138

biological target: ScFus1; assay: as above
Method in brief: as §1

Binder | SPOT peptide array binding signal intensity
LRIKRKPVQTFFEFI | 651

biological target: ScHof1; assay: as above
Method in brief: as §1

Binder | SPOT peptide array binding signal intensity
LRIKRKPVQTFFEFI | 5.5

biological target: ScHse1; assay: as above
Method in brief: as §1

Binder | SPOT peptide array binding signal intensity
LRIKRKPVQTFFEFI | 1800

biological target: ScLsb1; assay: as above
Method in brief: as §1

Binder | SPOT peptide array binding signal intensity
LRIKRKPVQTFFEFI | 21.2

biological target: ScLsb2; assay: as above
Method in brief: as §1

Binder | SPOT peptide array binding signal intensity
LRIKRKPVQTFFEFI | 5.5

biological target: ScLsb3; assay: as above
Method in brief: as §1

Binder | SPOT peptide array binding signal intensity
LRIKRKPVQTFFEFI | 156

biological target: ScLsb4; assay: as above
Method in brief: as §1

Binder | SPOT peptide array binding signal intensity
LRIKRKPVQTFFEFI | 23

biological target: ScMyo3; assay: as above
Method in brief: as §1

Binder | SPOT peptide array binding signal intensity
LRIKRKPVQTFFEFI | 7

biological target: ScMyo5; assay: as above
Method in brief: as §1

Binder | SPOT peptide array binding signal intensity
LRIKRKPVQTFFEFI | 1.75

biological target: ScNbp2; assay: as above
Method in brief: as §1

Binder | SPOT peptide array binding signal intensity
LRIKRKPVQTFFEFI | 150

biological target: ScPex13; assay: as above
Method in brief: as §1

Binder | SPOT peptide array binding signal intensity
LRIKRKPVQTFFEFI | 18

biological target: ScRvs167; assay: as above
Method in brief: as §1

Binder | SPOT peptide array binding signal intensity
LRIKRKPVQTFFEFI | 24.2

biological target: ScSho1; assay: as above
Method in brief: as §1

Binder | SPOT peptide array binding signal intensity
LRIKRKPVQTFFEFI | 718

biological target: ScSla1-D1-D2; assay: as above
Method in brief: as §1

Binder | SPOT peptide array binding signal intensity
LRIKRKPVQTFFEFI | 220

biological target: ScSla1-D3; assay: as above
Method in brief: as §1

Binder | SPOT peptide array binding signal intensity
LRIKRKPVQTFFEFI | 14

biological target: SpAbp1-D1; assay: as above
Method in brief: as §1

Binder | SPOT peptide array binding signal intensity
LRIKRKPVQTFFEFI | 228

biological target: SpBbc1; assay: as above
Method in brief: as §1

Binder | SPOT peptide array binding signal intensity
LRIKRKPVQTFFEFI | 5

biological target: SpBzz1-D1; assay: as above
Method in brief: as §1

Binder | SPOT peptide array binding signal intensity
LRIKRKPVQTFFEFI | 128
